The test can be described thus: Nuclear factor erythroid 2-related factor 2/antioxidant responsive element (Nrf2/ARE) small molecule agonists: qHTS cell viability counter screen in human keratinocytes (AID 1919968). Further: nearly all actives have a fitted effect of over 55% in size. A digest of the protocol:
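CellTiter-Fluor fluorescence, read 1 h after reagent, gave viability in the same wells as the ARE-luciferase assay. KeratinoSens cells (1,500/well) had 23 h compound exposure at 37 C/5% CO2 following 5 h plating.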
(In qHTS, concentration-response curves come from the screen itself.)

Records with an inconclusive call do not appear. Where a call stands in place of a potency, no number is given. Calls of active or inactive are those of the source. The call rests on the fitted dose curve; in most records, active means well fitted cell-killing curve with a large enough effect in the repeat runs; inconclusive means weak or mixed curves, or effect the other way; inactive means flat fitted curve, though single readings scatter.
Potency means the concentration at half of the fitted maximal effect.

Consider `C=C(C)C(=O)OCCCC`, for which the Potency entry was “inactive”. `O=NN(CCCl)C(=O)NCCCl`: the Potency entry was “inactive”. Regarding `CCO`, the Potency entry was “inactive”. Regarding `COCCCN1CCC(NC(=O)c2cc(Cl)c(N)c3c2OCC3)CC1`, the Potency result was “inactive”. Consider `CCCCCCCCCCCSCC(=O)O`, for which the Potency entry was “inactive”. Turning to `CC(C)C(=O)OC/C=C/c1ccccc1`, the Potency entry is “inactive”. As to `CC(C)(C)NCCNC(C)(C)C`, the Potency result was “inactive”.

For `CN1CCCCC1CCN1c2ccccc2Sc2ccc(S(C)=O)cc21` (stereo not given), the Potency result was “inactive”. For `CCCCOc1cc(C(=O)OCCN(CC)CC)ccc1N`, the Potency entry is “inactive”. As to `COc1ccc2c(c1)C(=O)N(CCc1ccc(S(=O)(=O)NC(=O)NC3CCCCC3)cc1)C(=O)C2(C)C`, the Potency result is “inactive”. Same read-out and setting: the value for `C1=C\CC/C=C\CC/1` was “inactive”; that for `CCN1CCN(c2cc3c(cc2F)c(=O)c(C(=O)O)cn3C2CC2)CC1` was “inactive”. On to `C=C[Si](C)(C)O[Si](C)(C)C=C`, for which the Potency result is “inactive”. In the case of `CC1(C)S[C@@H]2[C@H](NC(=O)Cc3ccccc3)C(=O)N2[C@H]1C(=O)O` (tested in a mixture with another compound), the Potency result was “inactive”. Consider `CN1CCN(C2=Nc3ccccc3Oc3ccc(Cl)cc32)CC1`, for which the Potency entry is “inactive”. Consider `CCOC(=O)[C@H](CCc1ccccc1)N[C@@H](C)C(=O)N(CC(=O)O)C1Cc2ccccc2C1`, for which the Potency result was “inactive”. As to `CC(C)CCCC(C)(C)O`, the Potency result is “inactive”.

For the compound `O=C(O)c1cc(C(=O)O)c(C(=O)O)cc1C(=O)O`, the Potency result was “inactive”. For the compound `CCCCCN=C(N)N/N=C/c1c[nH]c2ccc(OC)cc12`, the Potency was 6.68 µM (active).

Regarding `NC[C@H]1O[C@H](O[C@H]2[C@H](O[C@@H]3O[C@H](CO)[C@@H](O)[C@H]3O)C(O)[C@H](N)C[C@@H]2N)[C@H](N)[C@@H](O)[C@@H]1O` (stereo not given in full), the activity change, negative = cytotoxicity is -6.49% [at 8.39 µM] (inactive). Regarding `O=c1cc(-c2ccccc2)oc2ccc3ccccc3c12`, the Potency entry was “inactive”. The same measure, in the same setting: the value for `CC(C)[N+](C)(C)CC(O)COc1cccc2ccccc12` (stereo not given) was “inactive”; that for `COc1ccc2c(c1)c(CC(=O)OCC(=O)O)c(C)n2C(=O)c1ccc(Cl)cc1` was “inactive”; that for `CC(=O)CCCCn1c(=O)c2c(ncn2C)n(C)c1=O` was “inactive”. On the same count and under the same terms, the value for `CN1CC(=O)NC1=N` was “inactive”; that for `Cc1cccc(CN2CCN(C(c3ccccc3)c3ccc(Cl)cc3)CC2)c1` (stereo not given) was 18.8 µM (active); that for `CCNC(=O)NCCCOc1cccc(CN2CCCCC2)c1` was “inactive”. As to `Nc1ccc(S(=O)(=O)Nc2ccnn2-c2ccccc2)cc1`, the activity change, negative = cytotoxicity was 8.64% [at 19 µM] (inactive). For the compound `C=CC1CO1` (stereo not given), the Potency entry is “inactive”. Regarding `CC(C(=O)O)c1ccc(CC2CCCC2=O)cc1` (stereo not given), the Potency entry is “inactive”.
